Common to all, as to assay type: functional
Assay [1] deals with Plasmodium falciparum. As to the kind of experiment: GSK_TCMDC: Inhibition of Plasmodium falciparum 3D7 in whole red blood cells, using parasite LDH activity as an index of growth. Test compounds present at 2uM.
Assay [2] has as its system Plasmodium falciparum. As to the kind of experiment: GSK_TCMDC: Inhibition of Plasmodium falciparum Dd2 in whole red blood cells, using parasite LDH activity as an index of growth. Test compounds present at 2uM.
In assay [3] the test system is HepG2. As to the kind of experiment: GSK_TCMDC: Percent inhibition of human HepG2 cell line. Test compounds present at 10uM.

“And” between values parts separate entries of the source, which are not always exact repeats. Equal entries are not always repeated.

By Inhibition is commonly meant the percentage by which the read-out fell short of the control. A higher Inhibition goes with a strong effect.

In the case of `Cl.Fc1ccc2[nH]cc(CCN3CCC(CNCc4ccccc4)CC3)c2c1`, the Inhibition came to 100% in assay [1], 94% in assay [2] and 67% in assay [3].

As for `CC(=O)Nc1ccc(CN2CCC(N(C)c3ccc(NC(=O)c4cccc(C)c4)cc3)CC2)cc1.O=C(O)C(F)(F)F`, the Inhibition in assay [1] came out at 91%; in assay [2] it was 50%; in assay [3], 0%.

As for `COc1ccc(CN(C2CC2)C(C)C(=O)c2[nH]c(C)c(C(C)=O)c2C)cc1` (centres undefined), the Inhibition in assay [1] was 98%; in assay [2], 64%; in assay [3], 40%.

Turning to `O=C1COc2ccccc2N1CCN1CCC(NCc2ccc(-c3cccs3)cc2)CC1`, the Inhibition in assay [1] came to 87%; in assay [2], 18%; in assay [3], 37%.

Consider `COC(=O)c1ccc(CC(C)NCC(O)c2cccc(Cl)c2Cl)cc1.Cl` (centres undefined), for which the figures for the Inhibition in assay [1], in assay [2] and in assay [3] were 98%, 98% and 0%, respectively.

In the case of `COC(=O)CN(C(=O)/C=C/c1ccc(Cl)c(Cl)c1)C1CCC(CN2CCC(c3c[nH]c4ccccc34)CC2)CC1` (centres undefined), the results for the Inhibition in assay [1], in assay [2] and in assay [3] were 100%, 69% and 31%, respectively.

In the case of `N#Cc1ccc(N(CCCO)Cc2ccccc2C(F)(F)F)cc1C(F)(F)F`, the figures for the Inhibition in assay [1], in assay [2] and in assay [3] were 91%, 23% and 7%, respectively.

For the molecule `COc1cccc(O)c1CNCC(O)c1cccc(C(F)(F)F)c1` (centres undefined), the Inhibition in assay [1] was 98%; in assay [2], 96%; in assay [3] it was 31%.

Regarding `c1ccc(C(OCCC2CCN(Cc3cccc4cccnc34)CC2)c2ccccc2)cc1`, the Inhibition in assay [1] was determined as 99%; in assay [2], 99%; in assay [3], 9%.

In the case of `Br.COc1ccc(CC(C)NCC(O)c2cccc(C(F)(F)F)c2)cc1F` (centres undefined), the Inhibition in assay [1] worked out at 91%; in assay [2] it was 65%; in assay [3], 0%.

Turning to `COC(=O)c1ccc(CC(C)NCC(O)c2cccc(C(F)(F)F)c2)cc1` (centres undefined), the Inhibition in assay [1] was 94% and 97%; in assay [2], 73% and 87%; in assay [3] it was 0%.

In the case of `O=C(/C=C/c1ccc(Cl)c(Cl)c1)N1CCC(CN2CCC(c3c[nH]c4ccc(O)cc34)CC2)CC1`, the Inhibition in assay [1] came out at 100%; in assay [2], 100%; in assay [3] it was 44%.

On to `Cl.O=C(CC1CCCC1)N(CC1CCN(Cc2ccc(C(F)(F)F)cc2)CC1)c1ccc(N2CCOCC2)c(F)c1`, for which the Inhibition in assay [1] turned out to be 92%; in assay [2], 97%; in assay [3] it was 10%.

For `Cc1nc2ccccc2n1C1CC2CCC(C1)N2Cc1nccn1-c1ccccc1.O=C(O)C(F)(F)F` (centres undefined), the Inhibition in assay [1] was found to be 94%; in assay [2] it was 96%; in assay [3], 0%.

As to `COc1cc2c(c(OC)c1OC)C[C@H]1c3c(cc4c(c3-2)OCO4)CCN1C`, the results for the Inhibition in assay [1], in assay [2] and in assay [3] were 84%, 30% and 7%, respectively.

As for `COc1ccc(-c2ccccc2)cc1NC(=S)NC1CCC(CN2CCC(c3c[nH]c4ccccc34)CC2)CC1` (centres undefined), the Inhibition in assay [1] was 100%; in assay [2], 98% and 95%; in assay [3], 27% and 51%.

For the molecule `CC(=O)N(Cc1ccccc1-c1ccc(CNCCc2ccccc2)cc1)C1CCN(Cc2ccccc2)CC1.O=C(O)C(F)(F)F`, the Inhibition in assay [1] was determined as 100%; in assay [2], 85%; in assay [3], 24%.

On to `FC(F)(F)c1cccc(N2CCC(CN3CCC(c4c[nH]c5ccccc45)CC3)CC2)n1.O=C(O)C(F)(F)F`, for which the values for the Inhibition in assay [1], in assay [2] and in assay [3] were 84%, 10% and 41%, respectively.

Regarding `CC[C@H]1CN2CC[C@H]1C[C@H]2[C@H](O)c1cc(-c2ccc3ccccc3c2)nc2ccc(OC)cc12.Cl`, the Inhibition in assay [1] came to 99%; in assay [2], 99%; in assay [3], 49%.

As for `CC(Cc1ccc(SC(C)C)cc1)NCC(O)c1cccc(Cl)c1.Cl` (centres undefined), the Inhibition was found to be 99% in assay [1], 97% in assay [2] and 5% in assay [3].

For the molecule `O=C(/C=C/c1ccc(Cl)c(Cl)c1)N1CCC(CN2CCC(c3c[nH]c4ccccc34)C(O)C2)CC1` (centres undefined), the values for the Inhibition in assay [1], in assay [2] and in assay [3] were 99%, 14% and 37%, respectively.

As to `Br.CCOC(=O)c1ccc(CC(C)NCC(O)c2cccc(C(F)(F)F)c2)cc1` (centres undefined), the Inhibition was 100% in assay [1], 98% in assay [2] and 5% in assay [3].

For `CN1CC=C(c2c[nH]c3ccc(Sc4ccccc4)cc23)CC1.O=C(O)/C=C/C(=O)O`, the Inhibition in assay [1] came out at 98%; in assay [2], 99%; in assay [3] it was 36%.

Turning to `CCOC(C(=O)OCC1CCCN(C)C1)(c1ccccc1)c1ccccc1` (centres undefined), the results for the Inhibition in assay [1], in assay [2] and in assay [3] were 98%, 3% and 13%, respectively.

Take `C=Cc1cc(OC)c2c(c1)c(=O)oc1c2cc(OC)c2c(O)ccc([C@H]3O[C@H]([C@H](C)O)[C@H](O)[C@H]3O)c21`: the Inhibition in assay [1] was determined as 95%; in assay [2], 41%; in assay [3], 33%.

With `N#Cc1ccc(N(CC(=O)NCCc2ccccc2)CC2CC2)c2ccccc12.O=C(O)C(F)(F)F`, the Inhibition is recorded as 99% in assay [1], 48% in assay [2] and 0% in assay [3].

As for `CN(C)CCC(=O)c1ccccc1.Cl`, the Inhibition amounted to 100% in assay [1], 5% in assay [2] and 11% in assay [3].

Regarding `COc1ccc2[nH]cc(C3CCN(Cc4ccc(NC(=O)c5ccc(-c6ccccc6)cc5)cc4)CC3)c2c1`, the results for the Inhibition in assay [1], in assay [2] and in assay [3] were 100%, 72% and 24%, respectively.

The record behind these values is ChEMBL document CHEMBL1157539, “Thousands of chemical starting points for antimalarial lead identification” (Nature, 2010).
